Shown are actives, neighbours in structure and some others; about 21% of the full set was active somewhere.
Cycloheximide cs: affects cycloheximide protein synthesis inhibition readout, counter-screen | AID 2314 | cell reporter, cycloheximide protein synthesis inhibition counterscreen | max response, % | hit rate 12% among 300,000; in the data active = max response mostly above about 13%, no sharp cut-off; inactive = mostly below about 14%; also: read at 38.3 µM for the half of the compounds with a filed dose; 0% is about no effect
Pf growth 96h: P. falciparum growth inhibition at 96 hour, primary screen for plastid delayed-death inhibitors. AID 504834. hit rate 6.9% among 320,000. P. falciparum luciferase reporter growth, 96 h. Potency, µM (top dose mostly 28.7 µM), without a hit: at the highest dose activity change, negative = inhibition, usual class: inhibitors; also: potency is read from the fitted curve at half-maximal effect; % is scaled to controls: 0 for no effect and ±100 for the full control effect
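Two-generation exposure (96 h) targets delayed-death phenotype. Reporter parasites carrying integrated firefly luciferase, in red cells at 2% hematocrit and 0.05% parasitemia final, kept at 37 C, 5% CO2; luminescence loss indicates inhibition.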
Shiga inhibitor: blocks Shiga toxin action in Vero cells. Vero cells, Shiga toxin protein synthesis inhibition reporter. inhibition, % at 38.7 µM. hit rate 9.2% among 290,000. AID 2315; in the data active = inhibition mostly above about 28%, no sharp cut-off; inactive = mostly below about 43%; also: 0% is about no effect
HCV inhibitor: HCV inhibition; Huh7.5.1 HCVcc-Cre infection, luciferase reporter, 44 h; Potency, µM (doses to about 41.8 µM), without a hit: at the highest dose activity change, negative = inhibition, actives largely listed as inhibitors; hit rate 3.4% among 340,000; AID 651820; also: potency is read from the fitted curve at half-maximal effect; % is scaled to controls: 0 for no effect and ±100 for the full control effect
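Whole-lifecycle infectious HCVcc-Cre system; cells 1,000/well, compound then virus (~0.5 moi) added 4 h after plating, 44 h culture. Luciferase read 15 sec following 15 min substrate incubation, room temp.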
Pf growth 48h: inhibits P. falciparum growth in the first generation, 48 h | P. falciparum luciferase growth in erythrocytes, 48 h | Potency, µM (series often up to 28.7 µM), for inactives: top-dose activity change, negative = inhibition, usual class: inhibitors | hit rate 5.9% among 310,000 | AID 504832; also: potency is read from the fitted curve at half-maximal effect; % is scaled to controls: 0 for no effect and ±100 for the full control effect
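In quantitative HTS format, infected erythrocytes bearing luciferase-reporter parasites were treated for a single generation at 37 C. Luminescence after adding detection reagent served as the growth measure.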
AMA1 RON2 block: disrupts binding of P. falciparum AMA1 to RON2; AlphaScreen AMA1-biotinylated RON2 peptide binding; Potency, µM (top dose mostly 58.2 µM), for inactives: at the top dose activity change, negative = inhibition, hits mostly inhibitors; hit rate 0.2% among 360,000; AID 720542;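 also: potency is read from the fitted curve at half-maximal effect; 0% = vehicle wells and -100% = peptide control; nearly all actives have a fitted effect of over 45% in size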
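AMA1 (3D7) with his tag at 25 nM final met compounds first, then biotinylated RON2 peptide at 25 nM; detection used donor plus acceptor beads, 10 µg/mL apiece, read by AlphaScreen after 30 min at room temperature.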
* hit, by the source's call; i = inactive; u = inconclusive; x = not tested or not shown; + = active, no number; [ ] = another dose, or the depositor's remark. Unless noted, calls follow the shape of the dose curve; as a rule, active = well fitted curve in the direction sought with a large enough effect; inconclusive = small, poorly fitted or top-dose-only effect, or another doubt; inactive = no such curve, though single readings can be large; an effect the other way counts as inactive or inconclusive.

SMILES | Cycloheximide cs | Pf growth 96h | Shiga inhibitor | HCV inhibitor | Pf growth 48h | AMA1 RON2 block
O=C(OCC(=O)c1ccc(Cl)s1)c1ccc(CO)cc1 | x | 79.7% | x | -1.3% | 129.9% | 13.8%
COc1ccc(C(=O)N/C(=C/c2cccs2)c2nc3ccccc3[nH]2)cc1OC | 10.8 | 4.65µM* | -2.5 | 0.0% | -19.2% | -1.0%
CCNC(=O)C1(C)CCCN(C(=O)/C=C/c2ccccc2)C1 (configuration not stated) | x | x | x | x | x | -9.6%
O=C1OC(Cc2ccccn2)C(O)=C1C1=NCCCCN1 (configuration not stated) | 39.4* | 217.2% | 115.8* | 5.3% | 202.0% | -2.2%
CCO[C@@H]1OC(C(=O)NC2CC2)=C[C@H](c2coc3ccccc3c2=O)[C@H]1CCCO | x | x | x | 14.2% | x | -1.7%
O=C(NC(=S)Nc1ccccc1N1CCCCC1)c1ccccc1 | -4.4 | -18.9% | -13.3 | 11.2µM* | 0.0% | 48.0%
CCN1CCN(c2cc(C)nc(-c3ccccc3O)n2)CC1 | -2.3 | u | -10.3 | u | u | 20.5%
CS(=O)(=O)c1ccc(Sc2nc3ccccc3[nH]2)c([N+](=O)[O-])c1 | -1.6 | u | 25.3 | -11.7% | u | 4.2%
COC(=O)[C@]12CCCCC=C1N(CCC1=CCCCC1)C(=O)[C@H](CC(=O)NCC13CC4CC(CC(C4)C1)C3)C2 | x | x | x | x | x | -8.5%
COc1ccc(C(C(=O)NC2CCCCC2)N(C(=O)Cc2c[nH]c3ccccc23)c2ccc(NC(C)=O)cc2)cc1OC (configuration not stated) | -2.4 | 9.28µM* | -12.7 | 3.1% | 10.4µM* | -3.9%
O=C(C=C=Nc1ccccc1)C(=O)N=C=Cc1ccccc1 | 24.1* | u | 71.7* | u | u | 2.2%
CC(C)Cn1c(N)c(C(=O)NCC2CCCO2)c2nc3ccccc3nc21 (configuration not stated) | 3.0 | u | -6.8 | u | u | 49.4%
COc1ccc(CN2C(=O)C(CC(=O)NCCc3ccccn3)CC(C(=O)N3CCCCCC3)=C2C)cc1 (configuration not stated) | x | x | x | x | x | 41.4%
Cn1cc(S(=O)(=O)CC(=O)N2CCc3ccccc32)c2ccccc21 | -3.1 | -28.7% | 13.4 | 7.2% | x | 15.6%
O=C(NCCc1ccccc1)C(=O)NCc1ccncc1 | -2.5 | -11.3% | 14.8 | 9.1% | 6.2% | -7.7%
COc1cc(OC)cc(C(=O)Nc2ccc([N+](=O)[O-])cn2)c1 | 10.2 | 56.3% | 18.6 | -6.0% | 43.2% | 0.3%
O=C(NCc1ccco1)c1ccccc1-c1ccccc1 | -1.8 | -17.0% | -9.2 | -4.1% | x | 4.7%
CCc1ccc(S(=O)(=O)NCc2cn3ccsc3n2)s1 | -1.9 | 14.3% | -10.6 | 0.0% | 8.2% | 3.2%
Cc1ccc(C(=O)Nc2ccc(S(=O)(=O)N3CCOCC3)cc2)cc1 | 7.1 | u | -1.9 | -4.6% | u | 0.0%
COc1ccc(/C=N/NC(=O)c2cccc(C(=O)N/N=C/c3ccc(OC)cc3)n2)cc1 | -3.1 | 43.7% | -3.8 | -8.0% | 2.1% | 72.9%
COc1cc2c(C(=O)Nc3ccccc3F)cn(C)c(=O)c2cc1OC | -4.3 | 8.28µM* | 13.7 | -9.7% | -17.2%[0.00184 µM] | 1.1%
CCCn1cc(SCC(=O)NCc2ccco2)c2ccccc21 | 8.7 | 6.57µM* | 15.6 | u | 2.08µM* | -2.7%
CCCNC(=O)c1ccc(N2CCC3(CC2)CC(c2ccccc2)=NO3)c(NC(=O)c2ccccc2)c1 | -3.5 | 5.86µM* | -2.8 | -14.2% | u | 0.0%
CC(=O)Nc1cc(C(=O)OCC(=O)c2ccccc2)ccc1C | 34.6* | 201.7% | + | -5.6% | 152.9% | -17.8%
CCC(=O)N1CCc2cc(Br)cc(S(=O)(=O)N3CCC(C(=O)NC(C)(C)C)CC3)c21 | -3.7 | 34.3% | -2.2 | -5.6% | u | 14.6%
SMILES | Cycloheximide cs | Pf growth 96h | Shiga inhibitor | HCV inhibitor | Pf growth 48h | AMA1 RON2 block
COc1ccc(-c2csc(NC(=O)CSc3nc(SC)ns3)n2)cc1 | 39.2* | 33.1% | 57.2* | u | 11.7% | -11.7%
Cc1cc(C)n(C(C)CC(=O)Nc2ccc(-c3ccno3)cc2)n1 (configuration not stated) | 21.2 | 0.522µM* | 1.7 | 14.6% | u | 5.7%
COCCn1c(SCC(=O)Nc2ccc(F)cc2F)nc2c([nH]c3ccccc32)c1=O | -1.7 | 5.1% | -3.5 | -6.3% | -12.7% | 7.6%
Nc1ccc2nc(-c3ccc(Cl)cc3)[nH]c2c1 | 61.7* | u | 96.8* | -15.9% | x | 20.6%
CCOC(=O)N1CCN(Cc2ccc3ccccc3c2)CC1 | -2.0 | -17.5% | -5.8 | -5.0% | 16.6% | -27.2%
O=[N+]([O-])c1ccc2cn(C3OC(CO)C(O)C3O)nc2c1 (configuration not stated) | x | x | x | x | x | -1.7%
Cc1cc(S(=O)(=O)Nc2ccc(C(=O)NCC(c3ccco3)N3CCCCC3)cc2)ccc1F (configuration not stated) | x | u | x | -4.8% | u | -16.3%
COCCn1c(=O)c2c(nc3n2CC(C)CN3Cc2ccccc2)n(C)c1=O (configuration not stated) | -5.5 | u | 19.9 | 15.4% | u | 6.0%
CCOc1ccc(CCNC(=O)C2CSC3(C)CCC(=O)N23)cc1OCC (configuration not stated) | -0.7 | u | -25.1 | -24.6% | u | 1.6%
CN(C)C(=O)NC(NC(=S)Nc1ccccc1)C(Cl)(Cl)Cl (configuration not stated) | 20.4 | 6.0% | 1.0 | 11.1% | u | -12.1%
CC(=O)N/N=C(\C)c1cccc(C(F)(F)F)c1 | 15.2 | 1.9% | -10.8 | 11.7% | u | 25.6%
Cc1cc2c(cc(C(=O)NCc3cccnc3)n2Cc2ccc(Cl)cc2)o1 | -3.0 | 10.4µM* | -26.0 | x | u | -5.2%
CN(C)c1ccc(N/C=C/C(=O)C(C)(C)C)cc1 | 60.4 | x | 148.2* | u | 2.33µM* | -17.6%
CCSc1nnc(-c2cccnc2)n1-c1ccc(Cl)c(C)c1 | -1.5 | 11.7µM* | -13.5 | 9.3% | x | -14.1%
COc1cccc(C(=O)OCC(=O)NCC2CCCO2)c1 (configuration not stated) | x | x | x | -2.2% | x | 15.9%
Cc1noc(C)c1S(=O)(=O)N1CCC(C(=O)N2CCN(Cc3ccc4c(c3)OCO4)CC2)CC1 | -0.7 | 5.86µM* | -5.8 | u | u | -3.5%
O=C(NCCc1csc(-c2cccnc2)n1)c1ccc(Br)o1 | 4.4 | 8.28µM* | -5.1 | u | u | 0.0%
Fc1ccc(C2=CC(c3ccco3)n3nnnc3N2)cc1 (configuration not stated) | 39.3* | 1.1% | 47.4* | 8.0% | 7.8% | -5.4%
O=C(CN1CCOCC1)Nc1cc(C(F)(F)F)ccc1Cl | 12.3 | 11.7µM* | -3.3 | -27.0% | u | -3.5%
O=C(NCCS(=O)(=O)N1CCCCCC1)c1ccc(F)cc1 | x | 11.5% | x | 13.7% | -6.8% | 4.5%
CC(=O)Nc1ccc(OCC(O)Cn2cnc3ccccc32)cc1 (configuration not stated) | -1.0 | 7.38µM* | -9.3 | 10.3% | 24.1% | -1.5%
O=C(O)c1cc2c(s1)-c1ccccc1CC2 | -2.3 | 0.0% | -5.3 | 7.0% | -4.5% | 2.0%
CC1(C)CCC(=O)N2CC[C@H]3C[C@H](OC(=O)Nc4ccc(Br)cc4)C[C@@H]1[C@H]32 | 21.8* | -0.4% | 19.0 | 19.6% | 0.7% | 4.7%

Bioassay records deposited in PubChem by National Center for Advancing Translational Sciences (NCATS).
